Reference: PubChem BioAssay AID1850 (Southern Research Specialized Biocontainment Screening …, 2009)
In all, about 310,000 compounds went through this assay and about 1,000 (0.32%) were called active. A selection follows. Results with a measured potency or affinity are listed apart. Values without a mark were called inactive. No rule for the calls is given here.

test: PhoP regulon inhibitors, Salmonella typhi PhoP promoter GFP reporter, confirmatory (AID 1850); conditions: fluorescence, 4 h, at 50 µM, active compounds read high;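 also: 0% = induced wells with vehicle and 100% = uninduced wells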

Going from `OC(CN1CCCCC1)Cn1c2ccccc2c2ccccc21` (stereo not drawn) to `O=c1c2ccccc2n(CC(O)CN2CCCCC2)c2ccccc12` (stereo not drawn), the inhibition rises from -5.86% to -2.95%.

Going from `COc1ccc(OCC(O)CNCc2ccco2)cc1` (stereo not drawn) to `OC(CNCc1ccco1)Cn1c2ccccc2c2ccccc21` (stereo not drawn), the inhibition rises from 0.683% to 1.11%.

Compared with `CC1(C)CC(OC(=O)c2ccco2)CC(C)(C)N1O`, `CC1CC(C)CN(C(=O)COC(=O)c2ccc[nH]c2=O)C1` (stereo not drawn) is higher in inhibition: -11.8% for the first, -8.36% for the second.

First: CCn1nc(C(=O)OCC(=O)N(CC(C)C)c2c(N)n(Cc3ccccc3)c(=O)[nH]c2=O)c2ccccc2c1=O
Second: COC(=O)C1=C(C)N(Cc2ccccc2)C(=NCc2ccccc2)N[C@H]1c1cccc(F)c1
The inhibition of the first is lower: -10.1% for the first, -0.78% for the second.

Compared with `Cc1csc(NC(=O)CSc2nnc3c4ccccc4nc(C(C)(C)C)n23)n1`, `Cc1ccc2c(Cl)cc(Cl)c(OCC(=O)NC(C)(C)C)c2n1` is lower in inhibition: -6.02% for the first, -16.9% for the second.

First: CN(C)/C=C/c1onc(-c2c(F)cccc2Cl)c1C#N
Second: Cc1onc(-c2ccccc2Cl)c1C(=O)Nc1ccccc1C(N)=O
The inhibition of the first is lower: -0.05% for the first, 7.75% for the second.

First: COc1ccc(-n2c(-c3ccc(Br)cc3)c[n+]3c2CCc2ccccc2-3)cc1
Second: Brc1ccc(-c2cn3c(n2)CCc2ccc4cccnc4c2-3)cc1
The inhibition of the first is higher: 13.6% for the first, 1.82% for the second.

Compared with `COc1ccc(-c2nc(CS(=O)(=O)CC(=O)Nc3cccc(C(C)=O)c3)c(C)o2)cc1`, `COC(=O)/C(=C\C(=O)c1ccccc1)Nc1ccc(OC)cc1` is higher in inhibition: -8.19% for the first, -7.68% for the second.

First: CC(=O)c1ccc(O)c(CSc2nncn2C)c1
Second: Cc1cc([N+](=O)[O-])nn1CC(=O)N/N=C/c1ccc(O)cc1O
The inhibition of the first is lower: -0.79% for the first, 18.8% for the second.

Going from `COC(=O)C1=C(C)N(Cc2ccccc2)C(=NCc2ccc(OC)cc2)N[C@H]1c1cccc(F)c1` to `Cc1cccc(NC(=O)c2cc(S(=O)(=O)N(C)c3ccc(F)cc3)ccc2Cl)n1`, the inhibition falls from 10.3% to 8.42%.

Compared with `CCCNC(=O)c1cc(-c2ccccc2)c(N2CCCCC2)s1`, `CCc1ccccc1NC(=S)N1CCCCCC1` is lower in inhibition: 9.44% for the first, -5.25% for the second.

First: CCCCc1ccc(NC(=O)CSc2nc(=O)n(CCN(C)C)c3c2CCC3)cc1
Second: CCC(C)NC(=O)CSc1nc2ccc(N3CCOCC3)cc2c(=O)n1CCc1ccccc1 (stereo not drawn)
The inhibition of the first is higher: 11.9% for the first, -0.99% for the second.

First: Oc1ccccc1Nc1ccccn1
Second: c1ccc(Nc2ccccn2)nc1
The inhibition of the first is higher: -1.96% for the first, -2.23% for the second.

First: Cc1ccc(S(=O)(=O)N2CCC(C(=O)O)CC2)cc1
Second: CS(=O)(=O)N(CCc1ccccc1)CC(=O)N1CCN(c2ccccc2)CC1
The inhibition of the first is higher: -0.71% for the first, -4.94% for the second.

First: CCOCCCn1c(=S)[nH]c2cc(C(=O)NCCc3ccc(OC)c(OC)c3)ccc2c1=O
Second: COc1cccc(C(=O)NC2CCCc3ccccc32)c1OC (stereo not drawn)
The inhibition of the first is higher: 3.11% for the first, -9.26% for the second.

First: CCCC(CCC)C(=O)Nc1ccc2c(c1)N(C(=O)CN1CCN(C)CC1)c1ccccc1CC2
Second: CCCC(=O)N1CCN(c2nc3ccccc3s2)CC1
The inhibition of the first is higher: 5.91% for the first, -3.88% for the second.

Going from `C/C(=C\C(=O)c1ccccc1)Nc1ccc(O)cc1` to `Cc1ccc(NC(=O)c2ccccc2)cc1`, the inhibition rises from -9.8% to -5.33%.

Compared with `Cc1ccc(NC(=O)NNC(=O)c2ccccc2)cc1`, `Cc1ccc(C)c(/C=C/C(=O)c2ccccc(=O)c2O)c1` is lower in inhibition: 1.31% for the first, -3.4% for the second.

Going from `O=C(NCc1ccc(Cl)cc1)N1CCc2ccccc2C1` to `O=C(NCC1CCCO1)c1cccc(Oc2ccccc2)c1` (stereo not drawn), the inhibition falls from 2.15% to -8.15%.

First: COc1ccc2c(c1)CC/C(=C\c1ccc(C)o1)C2=O
Second: CN(C)CC/C=C1/c2cc(F)ccc2CSc2ccc(F)cc21
The inhibition of the first is higher: -3.7% for the first, -7.52% for the second.

Going from `CC1Cc2ccccc2N1Cc1nc2scc(-c3cccs3)c2c(=O)[nH]1` (stereo not drawn) to `O=C(O)/C(=C\c1cccs1)c1ccc(F)cc1`, the inhibition falls from 0.2% to -11.8%.

First: O=C(OCC(=O)N1CCOCC1)c1ccccc1O
Second: O=C(O)[C@@H]1CC(O)CN1C(=O)CCc1c[nH]c2ccccc12 (stereo partly drawn)
The inhibition of the first is lower: 5.57% for the first, 6.6% for the second.

Compared with `Cc1ccc2c(Cl)cc(Cl)c(OCC(=O)N(C(C)C)C(C)C)c2n1`, `CC(=O)c1c(C(C)=O)c(C)n(-c2ccc(N)c(C)c2)c1C` is lower in inhibition: -1.43% for the first, -3.65% for the second.

First: COc1ccc(CCNC(=O)COC(=O)C23CC4CC(CC(C4)C2)C3)cc1
Second: CNC(=O)C1C2C=CC3(O2)C1C(=O)N(CCOC)C3C(=O)NCc1ccc(OC)cc1 (stereo not drawn)
The inhibition of the first is lower: -12.8% for the first, 16.8% for the second.

Going from `O=C(Cn1cncn1)N/N=C/c1cccc2ccccc12` to `O=C(Cn1cncn1)N/N=C/c1ccccc1Cl`, the inhibition falls from -7.61% to -13.1%.

First: Cc1cc([N+](=O)[O-])nn1CC(=O)N/N=C/c1ccccc1Br
Second: Cc1cc(C(=O)N/N=C/c2c(C)n(C)c3ccccc23)n[nH]1
The inhibition of the first is higher: 13.2% for the first, -9.94% for the second.

Going from `O=C(O)c1cccc(N/N=C/c2cc(Br)cc(Br)c2O)c1` to `O=C(O)c1ccccc1N/N=C/c1cc(Br)cc(Br)c1O`, the inhibition rises from -6.95% to 5.52%.

First: Brc1cccc(C=Nc2cccc3ncccc23)c1
Second: Oc1c(Br)cc(Br)cc1C=Nc1cccnc1
The inhibition of the first is lower: -0.83% for the first, 7.09% for the second.

First: CN(C)c1ccc(C(=O)N/N=C/c2cc(Br)cc(Br)c2O)cc1
Second: Cc1cccc(N=Cc2cc(Br)cc(Cl)c2O)c1
The inhibition of the first is lower: -1.06% for the first, 10.7% for the second.

First: O=C(Nc1nnc(-c2ccc(F)cc2)s1)c1ccco1
Second: CN(C)CC/C=C1\c2cc(F)ccc2CSc2ccccc21
The inhibition of the first is higher: 2.98% for the first, 1.61% for the second.

Compared with `CC1CCCCC1NC(=O)CN(C)S(=O)(=O)c1cccc2cccnc12` (stereo not drawn), `Cc1ccc(/C=C/C(=O)c2ccccc(=O)c2O)c(C)c1` is lower in inhibition: 10.4% for the first, -6.97% for the second.

Compared with `CN(C)CC/C=C1/c2ccccc2Sc2ccc(Cl)cc21`, `CN(C)CC/C=C1/c2ccc(F)cc2Sc2ccc(Cl)cc21` is lower in inhibition: 21% for the first, -10.8% for the second.

Going from `CN(C)CC/C=C1/c2ccccc2Sc2c(O)cc(Cl)cc21` to `COc1cc(Cl)cc2c1Sc1ccccc1/C2=C/CCN(C)C`, the inhibition falls from 14.1% to -4.02%.

Going from `CN(C)CC/C=C1\c2cc(Cl)ccc2Sc2cc(F)c(F)cc21` to `COc1cc2c(cc1Cl)/C(=C\CCN(C)C)c1ccccc1S2`, the inhibition falls from 10.9% to 2.09%.
